Where a name gives a salt, the structure may show the parent alone.
What was measured:
Conditions in all cases: 20 µM; incubation time: 27 h, anaerobic, 37 °C;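 for the amine columns active = adjusted P below 0.05 in both replicates with a change the same way and a mean fold change under 0.8 or over 1.25; inactive = the rest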
[1] = system: Clostridium sporogenes DSM 1664; test: growth (OD595) fold change vs plate DMSO controls (fold change (ratio)); higher = more growth
How it was run: (§1)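 Anaerobic 27 h, 37 °C mGAM 96-well cultures were shaken, then read for absorbance at 595 nm. Values were blank-subtracted and corrected for compound background using 20 µM compound solutions in water. A calibration factor of 5 converted them to OD. Growth is the fold change versus the median of plate DMSO controls. Fold changes above 1.5 were set to NA, and values are the mean of 2 biological replicates.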

Escherichia coli IAI1 [2] = test: as above
How it was run: as §1

[3] = system: Klebsiella aerogenes DSM 30053; test: as above
How it was run: as §1

[4] = system: Ruminococcus gnavus DSM 108212; test: as above
How it was run: as §1

[5] = system: Klebsiella aerogenes DSM 30053; test: fold change of Histamine concentration vs plate DMSO controls (fold change (ratio)); higher = more amine produced, active = hit call of the paper (significant change in both replicates, either direction)
How it was run: (§2)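 Using LC–triple-quadrupole MS with dynamic MRM, amines were quantified against external calibration curves and corrected for drift within each batch. Samples were whole anaerobic mGAM cultures of four gut strains, grown 27 h at 37 °C from OD 0.1 before 1:1 dilution, extracted with cold acetonitrile/methanol containing 0.1% formic acid and centrifuged. Compounds were present at 20 µM final (sweeteners at 50 µM final). The numbers are fold changes versus plate DMSO controls, each the mean of 2 biological replicates.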

[6] = system: Clostridium sporogenes DSM 1664; test: fold change of Tryptamine concentration vs plate DMSO controls (fold change (ratio)); higher = more amine produced, active = hit call of the paper (significant change in both replicates, either direction)
How it was run: as §2

[7] = system: Ruminococcus gnavus DSM 108212; test: as above
How it was run: as §2

Escherichia coli IAI1 [8] = test: fold change of Putrescine concentration vs plate DMSO controls (fold change (ratio)); higher = more amine produced, active = hit call of the paper (significant change in both replicates, either direction)
How it was run: as §2

[9] = system: Klebsiella aerogenes DSM 30053; test: as above
How it was run: as §2

Escherichia coli IAI1 [10] = test: fold change of Cadaverine concentration vs plate DMSO controls (fold change (ratio)); higher = more amine produced, active = hit call of the paper (significant change in both replicates, either direction)
How it was run: as §2

[11] = system: Klebsiella aerogenes DSM 30053; test: as above
How it was run: as §2

[12] = system: Ruminococcus gnavus DSM 108212; test: fold change of 2-Phenylethylamine concentration vs plate DMSO controls (fold change (ratio)); higher = more amine produced, active = hit call of the paper (significant change in both replicates, either direction)
How it was run: as §2

Structure (SMILES)	growth [1]	growth (Escherichia coli IAI1 [2])	growth [3]	growth [4]	fold change of Histamine concentration [5]	fold change of Tryptamine concentration [6]	fold change of Tryptamine concentration [7]	fold change of Putrescine concentration (Escherichia coli IAI1 [8])	fold change of Putrescine concentration [9]	fold change of Cadaverine concentration (Escherichia coli IAI1 [10])	fold change of Cadaverine concentration [11]	fold change of 2-Phenylethylamine concentration [12]
C[C@]12CCC(=O)C=C1CC[C@@H]1[C@@H]2C(=O)C[C@]2(C)C(=O)CC[C@@H]12 [Adrenosterone]	1.1	1.04	1.01	1	0.94 (inactive)	1.02 (inactive)	1.07 (inactive)	1.09 (inactive)	0.998 (inactive)	1.01 (inactive)	1.02 (inactive)	1.07 (inactive)
C1=Cc2cccc3cccc1c23 [Acenaphthylene]	0.849	1.03	0.96	1.15	1.02 (inactive)	0.962 (inactive)	0.991 (inactive)	1.02 (inactive)	1 (inactive)	1.02 (inactive)	0.985 (inactive)	0.996 (inactive)
CN[C@@H]1C[C@@H](c2ccc(Cl)c(Cl)c2)c2ccccc21 [Indatraline hydrochloride]	1.13	1.06	0.959	0.932	0.904 (inactive)	1.29 (inactive)	0.8 (inactive)	0.811 (inactive)	0.863 (inactive)	0.98 (inactive)	1.1 (inactive)	0.883 (inactive)
Clc1ccc(C(OCCN2CCCCC2)c2ccccc2)cc1 (stereo not drawn) [Cloperastine hydrochloride]	1.14	1.07	1.06	0.788	0.884 (inactive)	1.01 (inactive)	0.88 (inactive)	1.06 (inactive)	0.988 (inactive)	0.958 (inactive)	1.03 (inactive)	1 (inactive)
CCOc1cc(Oc2ccc(C(F)(F)F)cc2Cl)ccc1[N+](=O)[O-]	1.13	0.996	1	0.995	0.981 (inactive)	1.06 (inactive)	1.04 (inactive)	0.953 (inactive)	0.943 (inactive)	0.933 (inactive)	1.08 (inactive)	1.05 (inactive)
CNC(=O)c1cc(Cl)cc(C)c1NC(=O)c1cc(Br)nn1-c1ncccc1Cl	0.896	1.11	1.06	1.17	0.901 (inactive)	0.953 (inactive)	0.997 (inactive)	1.02 (inactive)	0.982 (inactive)	0.964 (inactive)	0.999 (inactive)	1.01 (inactive)
CCSC(C)CC1CC(=O)C(/C(CC)=N/OC/C=C/Cl)=C(O)C1 (mixture of isomers)	0.928	1.04	0.988	0.939	1.02 (inactive)	1.01 (inactive)	1.03 (inactive)	1.02 (inactive)	0.996 (inactive)	1 (inactive)	1.01 (inactive)	0.99 (inactive)
NCC1(CC(=O)O)CCCCC1 [Gabapentin]	1.14	1.15	1.03	1	1.04 (inactive)	0.986 (inactive)	1.03 (inactive)	1.03 (inactive)	1 (inactive)	1.02 (inactive)	0.985 (inactive)	1.07 (inactive)
CCC1(c2cccc(O)c2)CCCCN(C)C1 (stereo not drawn) [Meptazinol hydrochloride]	0.881	1.03	1.02	1.01	0.983 (inactive)	1.06 (inactive)	0.997 (inactive)	1.03 (inactive)	1 (inactive)	1.01 (inactive)	1.01 (inactive)	0.997 (inactive)
O=C(O)c1nc(Cl)ccc1Cl	0.915	1.09	1.01	0.95	1.01 (inactive)	0.99 (inactive)	0.915 (inactive)	0.975 (inactive)	0.98 (inactive)	0.963 (inactive)	0.983 (inactive)	1.02 (inactive)
c1ccc2c(c1)cc1ccc3cccc4ccc2c1c34 [Benzo[a]pyrene]	0.972	1.03	1.06	1.01	0.948 (inactive)	1.03 (inactive)	1.01 (inactive)	0.977 (inactive)	1.01 (inactive)	1 (inactive)	1 (inactive)	1.04 (inactive)
CS(=O)(=O)NC(=O)c1cc(Oc2ccc(C(F)(F)F)cc2Cl)ccc1[N+](=O)[O-]	0.96	0.996	1.08	1	0.93 (inactive)	0.985 (inactive)	1.02 (inactive)	1.04 (inactive)	1.01 (inactive)	1.01 (inactive)	1.02 (inactive)	0.99 (inactive)
CC(Oc1ccc(Oc2ncc(C(F)(F)F)cc2Cl)cc1)C(=O)O (stereo not drawn)	1.02	1.03	1.01	0.977	0.989 (inactive)	0.943 (inactive)	0.974 (inactive)	1.05 (inactive)	0.988 (inactive)	1.04 (inactive)	0.981 (inactive)	0.982 (inactive)
CC1(C)C(C=C(Cl)Cl)C1C(=O)OC(C#N)c1cccc(Oc2ccccc2)c1 (mixture of isomers)	1.13	1.01	0.982	1.04	1.02 (inactive)	0.975 (inactive)	1.02 (inactive)	0.971 (inactive)	1.02 (inactive)	0.994 (inactive)	1.01 (inactive)	1 (inactive)
